Laboratory results taken from PubChem BioAssay (NCATS).
Values joined by “and” are separate entries in the source; they are usually repeats but may differ in a detail not shown here. Equal entries are not always repeated. Records with an inconclusive call do not appear. Where a call stands in place of a potency, no number is given. Some compounds were tested as several samples or in several runs, with calls that do not always agree. Active and inactive are the calls of the source. Calls come from the whole dose curve; as a rule, active = well fitted curve in the direction sought with a large enough effect; inconclusive = small, poorly fitted or top-dose-only effect, or another doubt; inactive = no such curve, though single readings can be large; an effect the other way counts as inactive or inconclusive.

What was measured:
[1] = P-glycoprotein substrates identified in KB-3-1 adenocarcinoma cell line, qHTS therapeutic library screen (AID 1346986); note: nearly all actives have a fitted effect of over 60% in size;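 note: potency is for cytotoxicity meaning loss of cell viability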
Method in brief: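 Viability read by CellTiter-Glo after 72 h compound exposure in dose-response of KB-3-1 and KB-8-5-11 (P-gp-high) cells. Hits needed AC50 < 10 uM, >50% maximum response and curve class -1.1 to -2.4. Cherry-picks retested ± tariquidar, including pcDNA/MDR-19 HEK-293 pair.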

[2] = P-glycoprotein substrates identified in KB-8-5-11 adenocarcinoma cell line, qHTS therapeutic library screen (AID 1346987); note: nearly all actives have a fitted effect of over 65% in size; for activity change, negative = cytotoxicity: series mostly up to about 44 µM
Method in brief: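 Luminescence from CellTiter-Glo, read 5 min after addition, quantified survival of KB-8-5-11 (P-gp-overexpressing) cells exposed to compounds for 72 h. AC50 was derived from concentration-response curves.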
Potency is the fitted concentration of half-maximal effect.

## C[C@@H]1O[C@@H](O[C@H]2[C@H](O)[C@@H](O)[C@H](OC[C@H]3O[C@@H](OC(=O)[C@]45CCC(C)(C)C[C@H]4C4=CCC6[C@@]7(C)C[C@@H](O)[C@H](O)[C@@](C)(CO)C7[C@H](O)C[C@@]6(C)[C@]4(C)CC5)[C@H](O)[C@@H](O)[C@@H]3O)O[C@@H]2CO)[C@H](O)[C@H](O)[C@H]1O (stereo partly specified)
[1]
  outcome: inactive [at 9.29 µM]
[2]
  outcome: inactive [at 9.29 µM]

## COc1ccc(O[C@@H]2O[C@H](CO)[C@@H](O)[C@H](O)[C@H]2O)cc1OC
[1]
  Potency: inactive
[2]
  Potency: inactive

## C=C1CC2C3(C)C(O)CC(=O)C(C)(C)C3C(O)C(OC(C)=O)C2(C)C2C(=O)OC(C)(C(=O)OC)C(=O)C12C (stereo unspecified)
[1]
  Potency: inactive
[2]
  Potency: inactive

## Nc1ncnc2c1ncn2[C@H]1O[C@@H](C(=O)N2CCN(CC(=O)Nc3cccc4c3CNC4=O)CC2)[C@H](O)[C@@H]1O
[1]
  Potency: inactive
[2]
  Potency: inactive

## COC(=O)C1=COC(O[C@@H]2O[C@H](COC(=O)/C=C/c3ccc(O)cc3)[C@@H](O)[C@H](O)[C@H]2O)C2C(CO)=CCC12 (stereo partly specified)
[1]
  Potency: inactive
[2]
  Potency: inactive

## CC1(C)CCC2(C(=O)O)C(O)CC3(C)C(=CCC4C5(C)CCC(OC6OC(CO)C(O)C(O)C6OC6OC(CO)C(O)C(O)C6OC6OCC(O)(CO)C6O)C(C)(C)C5CCC43C)C2C1 (stereo unspecified)
[1]
  outcome: inactive [at 9.29 µM]
[2]
  outcome: inactive [at 9.29 µM]

## Cc1c(F)cc(C(=O)NC2CC2)cc1-c1ccc(C(=O)NCC(C)(C)C)cn1
[1]
  Potency: 920 nM (active)
[2]
  Potency: inactive and 1.03 µM (active)

## CC(C)C1CCC(C(=O)N[C@@H](Cc2ccccc2)C(=O)O)CC1 (stereo partly specified)
[1]
  Potency: inactive
[2]
  Potency: inactive

## Nc1nc2c(nc(Sc3ccc(Cl)cc3)n2[C@@H]2O[C@@H]3COP(=O)(O)O[C@H]3[C@H]2O)c(=O)[nH]1
[1]
  Potency: inactive
[2]
  Potency: inactive

## CC1(C)CC[C@]2(C(=O)O)CC[C@]3(C)C(=CCC4[C@@]5(C)CC[C@H](O[C@@H]6O[C@H](C(=O)O)[C@@H](O)[C@H](O[C@@H]7O[C@H](CO)[C@H](O)[C@H](O)[C@H]7O)[C@H]6O[C@@H]6O[C@H](CO)[C@@H](O)[C@H](O)[C@H]6O)C(C)(C)C5CC[C@]43C)[C@@H]2C1 (stereo partly specified)
[1]
  outcome: inactive [at 5.11 µM]
[2]
  activity change, negative = cytotoxicity: 3.75% [at 5.11 µM] (inactive)

## CC1CC=C2C1CC1(O)C(=O)CC2(C)C1(C)CO (stereo unspecified)
[1]
  Potency: inactive
[2]
  Potency: inactive

## CC1(C)CC[C@]2(C(=O)O[C@@H]3O[C@H](CO)[C@@H](O)[C@H](O)[C@H]3O)CC[C@]3(C)C(=CCC4[C@@]5(C)CC[C@H](OC6OC(C(=O)O)C(OC7OC(CO)C(O)C(O)C7O)C(O)C6O)C(C)(C)C5CC[C@]43C)C2C1 (stereo partly specified)
[1]
  outcome: inactive [at 9.29 µM]
[2]
  activity change, negative = cytotoxicity: 9.04% [at 9.29 µM] (inactive)

## CC1(C)[C@H]2C[C@H](C/C=C\CCCC(=O)O)[C@@H](NC(=O)c3csc4ccc(O)cc34)[C@@H]1C2
[1]
  Potency: inactive
[2]
  Potency: inactive

## COc1cnc(-n2cnc(C)n2)c2[nH]cc(C(=O)C(=O)N3CCN(C(=O)c4ccccc4)CC3)c12
[1]
  Potency: inactive
[2]
  Potency: inactive

## CC1(C)C2CC[C@]3(C)C(C(=O)C=C4[C@H]5C[C@@](C)(C(=O)O)CC[C@]5(C)CC[C@]43C)[C@@]2(C)CC[C@@H]1O (stereo partly specified)
[1]
  Potency: inactive
[2]
  Potency: inactive

## O=C(O)c1ccc(NC(=O)[C@H](CC2CCCC2)n2cnc(C(F)(F)F)c2)nc1
[1]
  Potency: inactive
[2]
  Potency: inactive

## OCC(O)C(c1c[nH]c2ccccc12)c1c[nH]c2ccccc12 (stereo unspecified)
[1]
  Potency: inactive
[2]
  Potency: inactive

## C=C1C(=O)OC2CC(COC(=O)C(C)C)=C(C(C)CCCOC(C)=O)[C@@H](OC(C)=O)C12 (stereo partly specified)
[1]
  Potency: inactive
[2]
  Potency: inactive

## O=C(/C=C/c1ccc(O)cc1)OC[C@H]1O[C@H](O[C@@]2(CO)O[C@@H](CO)[C@H](O)[C@H]2O)[C@H](O)[C@@H](O)[C@@H]1O
[1]
  Potency: inactive
[2]
  Potency: inactive

## O=C(Nc1ccn(Cc2c(F)cccc2C(F)(F)F)n1)c1c(F)cccc1F
[1]
  outcome: inactive [at 9.29 µM]
[2]
  activity change, negative = cytotoxicity: 7.74% [at 9.29 µM] (inactive)

## CC(C)NC(=O)c1ccc(C#Cc2ccncc2)cn1
[1]
  Potency: inactive
[2]
  Potency: inactive

## Cc1occc(=O)c1O[C@@H]1O[C@H](CO)[C@@H](O)[C@H](O)[C@H]1O
[1]
  Potency: inactive
[2]
  Potency: inactive

## CC(C)=CCC[C@@](C)(O)[C@H]1CC[C@]2(C)[C@@H]1[C@H](O)CC1[C@@]3(C)CC[C@H](O[C@@H]4O[C@H](CO)[C@@H](O)[C@H](O)[C@H]4O[C@@H]4O[C@H](CO)[C@@H](O)[C@H](O)[C@H]4O)C(C)(C)[C@@H]3CC[C@]12C (stereo partly specified)
[1]
  Potency: inactive
[2]
  Potency: inactive
